Screening data deposited in PubChem by several laboratories.
In the library only some 7.2% were active in any assay of this set; here they are far more common.
Efflux pump mplx = blocks antifungal efflux pumps in multiplex yeast assay | S. cerevisiae Candida pump triplex, Nile Red efflux | inhibition, % at 10 µM | 330,000 tested, 0.44% active;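 active = plate passing quality check with inhibition over a set limit, or well fluorescence over plate mean plus 4 SD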;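 also: Nile Red retained in pooled yeast measured as flow cytometry median fluorescence; 0% = buffer negative control and 100% = Enniatin B positive control; higher means more Nile Red kept so more efflux inhibition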
SUMO Mot1 rescue = inhibitors of SUMOylation pathway: yeast Mot1-301 growth rescue; AID 2716; S. cerevisiae Mot1-301 growth rescue, ATP luminescence, 38.5C; percent above DMSO median, 100 means doubled; 320,000 tested, 1% active; growth rescue, % at 18.8 µM;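 active = every valid replicate shows activation above 250% relative to neutral control wells; inactive = the rest, any valid replicate at or below 250%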;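 also: OY570 slx delta 5 strain wells were the positive control but not used for scaling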
AHR act = human AHR activation | AID 2796 | 320,000 tested, 2.5% active | AHR-responsive luciferase reporter cells, luminescence | activation, % at 5 µM | P35869; in the data active = activation above about 47%;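 also: 0% = vehicle wells and 100% = reference agonist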
Bfl-1 A1 inh = inhibitors of the anti-apoptotic protein A1, read as caspase activation. AID 2462. caspase activation, % (test concentration not listed). 330,000 tested, 0.066% active. MEF A1-2A-BIM cells, Caspase-Glo 3/7 luminescence, 3 h; percent of clofoctol response, vehicle zero;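 active = over half of replicate activation scores above 10%, or exactly half above 10 with the replicate mean above 10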
ALR H2O2 inh = blocks human ALR sulfhydryl oxidase activity. 290,000 tested, 3.8% active. P55789. inhibition, % (test concentration not listed). purified ALR, DTT oxidation, H2O2 HRP-luminol luminescence;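 active = mean replicate inhibition above about 79%, with every replicate also reaching it, limit read from the data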
VLA-4 inh = inhibition in a human VLA-4 binding assay; P13612; VLA-4 expressing cells, ligand binding flow cytometry; inhibition, % (about 7 µM as worked out from the volumes in the protocol); 330,000 tested, 0.2% active; AID 2557; in the data active = inhibition above about 50%
Target sequence (P13612 whole entry, looked up): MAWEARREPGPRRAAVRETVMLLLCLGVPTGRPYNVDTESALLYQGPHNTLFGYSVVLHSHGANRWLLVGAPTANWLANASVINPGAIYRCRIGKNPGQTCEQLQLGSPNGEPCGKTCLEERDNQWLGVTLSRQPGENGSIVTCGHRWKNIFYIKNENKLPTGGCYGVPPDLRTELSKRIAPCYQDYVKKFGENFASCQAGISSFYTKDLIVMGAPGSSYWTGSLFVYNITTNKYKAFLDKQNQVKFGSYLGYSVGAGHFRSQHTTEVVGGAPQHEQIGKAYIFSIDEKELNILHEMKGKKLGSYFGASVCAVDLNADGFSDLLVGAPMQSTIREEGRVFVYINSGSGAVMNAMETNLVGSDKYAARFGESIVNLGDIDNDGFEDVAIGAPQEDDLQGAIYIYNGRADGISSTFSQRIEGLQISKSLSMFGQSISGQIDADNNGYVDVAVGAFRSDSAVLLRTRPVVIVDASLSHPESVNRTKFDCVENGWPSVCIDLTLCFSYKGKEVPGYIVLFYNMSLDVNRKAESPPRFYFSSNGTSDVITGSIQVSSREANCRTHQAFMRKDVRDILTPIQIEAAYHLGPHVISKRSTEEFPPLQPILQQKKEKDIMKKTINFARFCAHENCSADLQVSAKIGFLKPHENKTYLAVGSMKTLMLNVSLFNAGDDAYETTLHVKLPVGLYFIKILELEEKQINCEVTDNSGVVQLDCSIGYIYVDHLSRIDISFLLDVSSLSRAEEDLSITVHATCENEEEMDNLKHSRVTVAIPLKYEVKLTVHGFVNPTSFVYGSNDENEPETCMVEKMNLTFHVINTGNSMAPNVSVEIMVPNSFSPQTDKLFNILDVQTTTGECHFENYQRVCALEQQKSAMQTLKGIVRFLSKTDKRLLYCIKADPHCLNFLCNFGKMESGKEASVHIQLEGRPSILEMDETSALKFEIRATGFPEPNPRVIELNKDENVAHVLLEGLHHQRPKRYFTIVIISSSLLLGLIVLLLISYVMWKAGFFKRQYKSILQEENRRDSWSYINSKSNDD
An asterisk follows results filed as active.

What do the screens show for `COC1(OC)N=C(NC(=O)Nc2ccccc2)C2(C#N)C(c3ccccc3)C12C#N` (stereo not given)?
Efflux pump mplx: -0.1; SUMO Mot1 rescue: -6.0; AHR act: 5.1; Bfl-1 A1 inh: 0.4; ALR H2O2 inh: 98.8*; VLA-4 inh: 32.2

How did COc1ccc2c(OC)c3ccoc3nc2c1OC do in these assays?
Efflux pump mplx: 0.0; SUMO Mot1 rescue: 15.2; AHR act: 2.6; Bfl-1 A1 inh: 0.2; ALR H2O2 inh: -22.0; VLA-4 inh: 43.8

How did CCN(CCCNC(=O)C1CCCN(S(=O)(=O)CC)C1)c1cccc(C)c1 (stereo not given) do in these assays?
Efflux pump mplx: -0.2; SUMO Mot1 rescue: 6.4; AHR act: 1.8; Bfl-1 A1 inh: -0.3; ALR H2O2 inh: 98.7*; VLA-4 inh: 9.2

How did COc1ccc(NC2CCCN(C(=O)c3ccc4[nH]c(C)c(C)c4c3)C2)cc1OC (stereo not given) do in these assays?
Efflux pump mplx: 0.3; SUMO Mot1 rescue: -8.7; AHR act: 10.6; Bfl-1 A1 inh: 0.2; ALR H2O2 inh: 99.5*; VLA-4 inh: -4.4

What do the screens show for `Cc1ccc(NC(=O)C(C)S)cc1` (stereo not given)?
Efflux pump mplx: 0.0; SUMO Mot1 rescue: -8.9; AHR act: 1.2; Bfl-1 A1 inh: -0.3; VLA-4 inh: -2.5

Results for O=C(C(=O)N1CCCCCC1)c1c[nH]c2ccccc12 ?
Efflux pump mplx: 0.0; SUMO Mot1 rescue: 46.8; Bfl-1 A1 inh: 1.2; ALR H2O2 inh: 0.7; VLA-4 inh: 2.9

What do the screens show for `O=c1c(C(c2ccc(Cl)cc2)c2c(O)nc3n(c2=O)CCS3)c(O)nc2n1CCS2`?
Efflux pump mplx: 0.1; SUMO Mot1 rescue: -7.9; AHR act: 0.3; Bfl-1 A1 inh: 0.5; ALR H2O2 inh: 97.8*; VLA-4 inh: 7.7

What do the screens show for `Oc1c(Br)cc(Br)cc1CNc1ccccn1`?
Efflux pump mplx: 0.2; SUMO Mot1 rescue: 288.2*; AHR act: -0.8; Bfl-1 A1 inh: 1.1; ALR H2O2 inh: 98.2*; VLA-4 inh: 11.5

Results for CC(=O)Nc1ccc(C(=O)OCc2ccc(F)cc2)cc1 ?
Efflux pump mplx: 0.1; SUMO Mot1 rescue: 6.5; AHR act: -2.5; Bfl-1 A1 inh: -1.1; ALR H2O2 inh: -5.3; VLA-4 inh: -0.2

What do the screens show for `CC1=NN(C(N)=S)C(=O)C1N=Nc1ccc(C)c(Br)c1` (stereo not given)?
Efflux pump mplx: -0.1; SUMO Mot1 rescue: -30.4; AHR act: 58.0*; Bfl-1 A1 inh: -6.8; ALR H2O2 inh: 34.1; VLA-4 inh: 4.1

How did COc1cccc(/C=C/c2nc3c(cnn3-c3ccccc3)c(=O)[nH]2)c1 do in these assays?
Efflux pump mplx: 0.1; SUMO Mot1 rescue: -15.6; AHR act: 32.0; Bfl-1 A1 inh: -0.2; ALR H2O2 inh: 8.4; VLA-4 inh: -5.1

What do the screens show for `CSc1ncccc1C(=O)OCC(=O)NCCc1ccccc1`?
Efflux pump mplx: 0.1; SUMO Mot1 rescue: 4.5; AHR act: 0.1; Bfl-1 A1 inh: 2.7; ALR H2O2 inh: 2.0; VLA-4 inh: 24.3

Results for O=C(Nc1ccc(S(=O)(=O)N2CCCCC2)cc1)C1CC(=O)N(Cc2ccccc2)C1 (stereo not given) ?
Efflux pump mplx: -0.1; SUMO Mot1 rescue: 272.8; AHR act: 0.9; Bfl-1 A1 inh: -1.3; ALR H2O2 inh: -14.5; VLA-4 inh: -1.9

Results for O=C(CNC(=O)C1COc2ccccc2O1)N/N=C/c1ccc(O)cc1O (stereo not given) ?
Efflux pump mplx: 0.0; SUMO Mot1 rescue: -19.4; AHR act: -0.2; Bfl-1 A1 inh: -0.1; ALR H2O2 inh: 67.2; VLA-4 inh: 10.9

Results for O=C(O)Cc1ccc(O)c(O)c1 ?
Efflux pump mplx: 0.1; SUMO Mot1 rescue: 231.5; AHR act: 1.1; Bfl-1 A1 inh: -0.6; ALR H2O2 inh: 98.4*; VLA-4 inh: -14.0

How did COc1ccccc1/C=C/C=N/n1c(-c2cc(C)[nH]n2)n[nH]c1=S do in these assays?
Efflux pump mplx: -0.1; SUMO Mot1 rescue: 18.8; AHR act: 32.3; Bfl-1 A1 inh: 0.8; ALR H2O2 inh: inconclusive; VLA-4 inh: 14.0

How did O=C(N/N=C\c1ccc(F)cc1)c1ccc(F)cc1 do in these assays?
Efflux pump mplx: 0.0; AHR act: 15.1; Bfl-1 A1 inh: -1.1; ALR H2O2 inh: 0.3; VLA-4 inh: -2.5

Results for Cc1ccc(C(=O)c2oc3nc(C)cc(C)c3c2N)cc1 ?
Efflux pump mplx: 0.0; SUMO Mot1 rescue: -11.8; AHR act: 94.9*; Bfl-1 A1 inh: -0.1; ALR H2O2 inh: 17.7; VLA-4 inh: 8.1

How did CCOC(=O)N1CCN(C(=O)CSCC(=O)Nc2nc(-c3ccccc3)cs2)CC1 do in these assays?
Efflux pump mplx: 0.1; SUMO Mot1 rescue: 6.7; AHR act: 13.1; Bfl-1 A1 inh: 0.1; VLA-4 inh: -6.5

How did COCCn1c(SCC(=O)Nc2ccc(S(=O)(=O)N3CCOCC3)cc2)nc2ccccc21 do in these assays?
Efflux pump mplx: -0.1; SUMO Mot1 rescue: 83.0; AHR act: -0.5; Bfl-1 A1 inh: 1.2; VLA-4 inh: 7.0

What do the screens show for `NC(=O)C1CCN(c2nc(-c3ccc4c(c3)OCCO4)cs2)CC1`?
Efflux pump mplx: 0.0; SUMO Mot1 rescue: 4.8; AHR act: 0.2; Bfl-1 A1 inh: 0.2; ALR H2O2 inh: 98.4*; VLA-4 inh: 11.2

What do the screens show for `O=C1CC(NS(=O)(=O)c2ccccc2F)CN1c1ccc2c(c1)OCCO2` (stereo not given)?
Efflux pump mplx: -0.1; SUMO Mot1 rescue: -2.1; AHR act: 3.8; Bfl-1 A1 inh: -0.5; ALR H2O2 inh: -0.9; VLA-4 inh: -19.1

What do the screens show for `COc1ccc2cc(C(=O)N3CCCC(Nc4ccc(F)cc4)C3)n(C)c2c1` (stereo not given)?
Efflux pump mplx: -0.2; SUMO Mot1 rescue: 10.2; AHR act: 1.8; Bfl-1 A1 inh: -0.4; ALR H2O2 inh: 24.5; VLA-4 inh: -0.7

What do the screens show for `O=C1c2ccccc2C(=O)C1(O)O`?
Efflux pump mplx: -0.2; SUMO Mot1 rescue: -0.1; AHR act: 4.2; Bfl-1 A1 inh: -0.1; ALR H2O2 inh: -46.4; VLA-4 inh: -2.6

What do the screens show for `COc1cccc(C(=O)NNC(=O)c2sccc2-n2cccc2)c1`?
Efflux pump mplx: 0.2; SUMO Mot1 rescue: 17.1; AHR act: 69.0*; Bfl-1 A1 inh: 0.3; ALR H2O2 inh: 3.6; VLA-4 inh: 2.0

What do the screens show for `Cc1ccccc1NC(=O)c1c(C)cc(=O)oc1C`?
Efflux pump mplx: -0.1; SUMO Mot1 rescue: -0.6; AHR act: 0.3; Bfl-1 A1 inh: 0.6; ALR H2O2 inh: -4.5; VLA-4 inh: 8.1

How did CNC(=O)c1csc(-c2ccc(C)cc2)n1 do in these assays?
Efflux pump mplx: -0.1; SUMO Mot1 rescue: -6.6; AHR act: -5.5; Bfl-1 A1 inh: -4.1; ALR H2O2 inh: 98.7*; VLA-4 inh: 2.5

Results for O=[N+]([O-])/C(C(Cl)=C(Cl)Cl)=C(\Sc1ccccc1)N1CCCCC1 ?
Efflux pump mplx: 0.0; SUMO Mot1 rescue: -15.7; AHR act: 0.5; Bfl-1 A1 inh: -0.6; ALR H2O2 inh: 97.6*; VLA-4 inh: 7.9
